# Assay results published in PubChem BioAssay.
# Activity calls are given as the source filed them.
# Legend:
# [1] = anti-His antibody binders, primary screen, artefact control for SMM control protein annotation, biochemical, small-molecule microarray, 635 nm fluorescence (AID 1128); settings: anti-His Alexa647 antibody binding, higher = more signal;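 also: score merges feature fluorescence with signal-to-noise for each printed compound spot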
# [2] = system: Human papillomavirus type 1a E7 protein (residues 1-88); experiment: HPV1a E7 small-molecule binders, primary screen, biochemical, small-molecule microarray, residues 1-88, 635 nm (AID 1129); settings: small-molecule microarray binding, fluorescence 635 nm; higher = more signal
# [3] = target: Focal adhesion kinase 1 (Homo sapiens) (UniProt Q05397); experiment: small-molecule microarray binders of FAK, primary screen, biochemical, 635/667 nm fluorescence, BSA, DTT (AID 1130); settings: PTK2 binding, 635 nm fluorescence, higher = more signal;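 also: composite of spot emission at 667 nm and signal to noise over triplicate slides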
# Chain of Focal adhesion kinase 1 (Homo sapiens) (Q05397 whole entry, looked up): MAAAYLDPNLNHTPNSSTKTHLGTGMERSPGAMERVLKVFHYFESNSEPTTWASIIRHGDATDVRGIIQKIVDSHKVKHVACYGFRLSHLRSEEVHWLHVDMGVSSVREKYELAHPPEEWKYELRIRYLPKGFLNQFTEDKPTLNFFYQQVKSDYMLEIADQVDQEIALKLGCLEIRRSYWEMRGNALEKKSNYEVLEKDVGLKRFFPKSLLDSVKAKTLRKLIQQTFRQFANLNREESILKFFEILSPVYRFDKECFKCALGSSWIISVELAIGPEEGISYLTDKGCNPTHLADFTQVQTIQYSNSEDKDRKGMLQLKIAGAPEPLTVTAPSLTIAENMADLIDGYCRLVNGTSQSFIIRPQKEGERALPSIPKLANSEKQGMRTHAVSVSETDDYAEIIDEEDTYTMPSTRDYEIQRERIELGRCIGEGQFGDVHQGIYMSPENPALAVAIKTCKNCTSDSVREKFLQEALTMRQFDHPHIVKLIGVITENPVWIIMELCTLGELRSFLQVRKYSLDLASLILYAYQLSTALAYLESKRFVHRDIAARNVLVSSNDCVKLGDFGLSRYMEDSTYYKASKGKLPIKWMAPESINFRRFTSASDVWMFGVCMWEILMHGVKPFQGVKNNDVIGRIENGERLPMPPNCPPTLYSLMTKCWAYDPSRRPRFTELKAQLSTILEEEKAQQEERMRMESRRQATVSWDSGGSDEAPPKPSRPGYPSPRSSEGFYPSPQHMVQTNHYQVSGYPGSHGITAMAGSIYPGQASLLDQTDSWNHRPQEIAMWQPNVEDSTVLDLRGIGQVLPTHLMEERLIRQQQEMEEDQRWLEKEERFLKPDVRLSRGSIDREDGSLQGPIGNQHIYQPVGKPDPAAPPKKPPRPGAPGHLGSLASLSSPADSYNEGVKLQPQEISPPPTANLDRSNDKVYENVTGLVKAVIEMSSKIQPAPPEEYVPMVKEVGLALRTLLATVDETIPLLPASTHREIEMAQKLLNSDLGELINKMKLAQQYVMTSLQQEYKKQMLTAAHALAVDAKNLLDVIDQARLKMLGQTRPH
# [4] = system: Fibrinogen (Alexa647-labelled); experiment: fibrinogen binders on compound microarrays, profiling panel, artefact control for SMM control-protein annotation, biochemical, small-molecule microarray, 635/667 nm fluorescence (AID 1131); settings: fibrinogen-A647 binding fluorescence, higher = more signal;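 also: z-score merges 667 nm fluorescence with per-spot signal-to-noise over triplicate slides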
# [5] = target: Follistatin (Homo sapiens) (UniProt P19883); experiment: follistatin binders on small-molecule microarrays, primary screen, biochemical, small-molecule microarray, 635/667 nm fluorescence (AID 1132); settings: FST binding, 635 nm fluorescence, higher = more signal
# Chain of Follistatin (Homo sapiens) (P19883 whole entry, looked up): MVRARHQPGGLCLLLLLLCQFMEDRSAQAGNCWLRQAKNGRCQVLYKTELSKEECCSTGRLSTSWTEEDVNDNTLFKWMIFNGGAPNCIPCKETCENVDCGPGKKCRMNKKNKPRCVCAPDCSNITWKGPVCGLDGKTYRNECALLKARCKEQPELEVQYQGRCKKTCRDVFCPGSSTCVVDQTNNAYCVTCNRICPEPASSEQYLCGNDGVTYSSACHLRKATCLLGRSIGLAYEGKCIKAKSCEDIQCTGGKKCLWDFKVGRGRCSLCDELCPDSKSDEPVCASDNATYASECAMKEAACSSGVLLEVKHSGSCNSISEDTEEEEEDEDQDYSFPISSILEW
# [6] = target: Fibroblast growth factor 2 (Homo sapiens) (UniProt P09038); experiment: FGF2 binders on small-molecule microarrays, primary screen, biochemical, small-molecule microarray, 635/667 nm fluorescence (AID 1133); settings: small-molecule microarray binding, FGF2, fluorescence 635/667; higher = more signal
# Chain of Fibroblast growth factor 2 (Homo sapiens) (P09038 whole entry, looked up): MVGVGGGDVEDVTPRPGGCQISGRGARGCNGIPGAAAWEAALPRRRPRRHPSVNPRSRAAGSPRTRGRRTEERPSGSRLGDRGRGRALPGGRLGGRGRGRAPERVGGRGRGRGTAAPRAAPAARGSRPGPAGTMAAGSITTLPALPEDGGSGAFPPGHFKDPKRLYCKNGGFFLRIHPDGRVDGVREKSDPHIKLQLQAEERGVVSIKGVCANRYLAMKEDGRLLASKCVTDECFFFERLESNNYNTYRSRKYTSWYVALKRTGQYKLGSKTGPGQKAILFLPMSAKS
# [7] = mitochondrial membrane potential change in A549 cells, profiling panel, cell-based, JC-1 fluorescence, basal, 24 h, 100 nL (AID 1138); settings: higher = more signal;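 also: A549 lung adenocarcinoma cells under basal conditions with no added stimulus; test concentration not given here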
# [8] = system: Lefty1; experiment: Lefty1 binders on small-molecule microarrays, primary screen, biochemical, small-molecule microarray, 635/667 nm fluorescence (AID 1139); settings: small-molecule microarray binding, fluorescence 635/667; higher = more signal
# [9] = system: wheat germ agglutinin (Triticum aestivum), Alexa647-labelled; experiment: wheat germ agglutinin binders on compound microarrays, profiling panel, artefact control for SMM control-protein annotation, biochemical, small-molecule microarray, 635/667 nm fluorescence (AID 1140); settings: WGA-A647 binding, 635 nm fluorescence, higher = more signal;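 also: score merges 667 nm feature emission with signal to noise over triplicate slides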
# [10] = target: Luciferin 4-monooxygenase (Photinus pyralis) (UniProt P08659); experiment: firefly luciferase enzyme inhibitors, primary screen, biochemical, luminescence, purified enzyme, 2006 set (AID 1141); settings: SteadyGlo luminescence, 30 min, higher = more signal, called active from +8 up or from −8 down;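 also: cell-free assay with purified firefly luciferase at 100 ng per well in PBS; test concentration not given here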
# Chain of Luciferin 4-monooxygenase (Photinus pyralis) (P08659 whole entry, looked up): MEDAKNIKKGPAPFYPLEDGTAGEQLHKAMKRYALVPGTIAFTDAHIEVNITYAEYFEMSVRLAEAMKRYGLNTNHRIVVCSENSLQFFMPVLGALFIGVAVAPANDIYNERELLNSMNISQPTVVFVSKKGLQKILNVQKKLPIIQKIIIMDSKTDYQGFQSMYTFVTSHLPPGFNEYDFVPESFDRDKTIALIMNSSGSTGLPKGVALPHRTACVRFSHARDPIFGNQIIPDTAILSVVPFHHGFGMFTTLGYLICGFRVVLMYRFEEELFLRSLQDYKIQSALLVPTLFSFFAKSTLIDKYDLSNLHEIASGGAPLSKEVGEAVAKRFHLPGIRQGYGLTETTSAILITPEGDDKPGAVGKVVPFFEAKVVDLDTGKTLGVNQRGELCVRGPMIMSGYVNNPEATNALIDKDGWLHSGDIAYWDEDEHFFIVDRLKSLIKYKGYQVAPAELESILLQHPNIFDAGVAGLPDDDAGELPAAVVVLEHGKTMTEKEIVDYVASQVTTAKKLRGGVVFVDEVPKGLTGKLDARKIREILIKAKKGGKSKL
Structure (SMILES),composite z-score [1],composite z-score [2],composite z-score [3],composite z-score [4],composite z-score [5],composite z-score [6],z-score [7],composite z-score [8],composite z-score [9],z-score [10]
C=CC[C@@]1(C(=O)NCc2ccccc2)N=C(c2ccc(OCCCO)cc2)O[C@@H]1c1ccccc1N=[N+]=[N-],2.41,1.24,0.649,0.993,1.28,0.281,0.444,0.11,1,-8.72 (active)
C=C(CCCC)C(=O)CC[C@@H](OC(=O)c1cccnc1)c1ccc(CO)o1,1.18,1,-0.338,0.947,1.25,1.47,-0.627,1.36,0.828,-2.32 (inactive)
OC([C@@H]1CC(c2ccccc2)=NO1)[C@H]1CC(c2ccccc2)=NO1 (stereo not given in full),0.176,-0.236,-0.141,0.0985,0.0914,0.128,-0.0913,0.484,-0.259,-1.46 (inactive)
CN(C)CCCC[C@@H]1NC(=O)[C@H]2C[C@@H](C(=O)NCCCCCNC(=O)CS)[C@@H](c3cccc(OCCO)c3)N2C1=O,1.32,0.866,0.688,0.44,1.41,1.69,0.446,1,-0.0708,-0.804 (inactive)
C=C(CCCC)C(=O)CC[C@H](OC(=O)c1cccnc1)c1ccccc1OCCO,0.984,-0.513,0.0467,-0.633,0.537,1.32,1.08,0.785,0.14,-0.288 (inactive)
O=C(NCC(F)(F)F)[C@@H]1c2ccccc2C(=O)N(C2CCCCC2)[C@H]1c1ccc(CO)cc1,-0.216,0.402,-0.013,0.403,0.173,-0.179,0.221,-0.63,0.807,-0.128 (inactive)
C=CCOC(=O)[C@@H]1[C@H]2C(=O)O[C@H](c3ccccc3)[C@H](c3ccccc3)N2[C@H](c2ccc(OCCOC(=O)[C@@H]3C[C@@H]4C(=O)N[C@@H](CCCC[N+](C)(C)C)C(=O)N4[C@@H]3c3cccc(OCCO)c3)cc2)[C@@]12C(=O)Nc1ccc(I)cc12,1.13,1.17,1.15,0.531,1.41,1.79,-1.2,1.64,0.347,-1.82 (inactive)
COCCOC(=O)N1C(=O)[C@@]2(c3cc(C#CCNC(N)=O)ccc31)[C@H](C(=O)NC[C@H](O)c1ccccc1)[C@H]1C(=O)O[C@H](c3ccccc3)[C@H](c3ccccc3)N1[C@@H]2c1ccccc1OCCO,1.06,0.769,0.564,0.762,1.07,0.73,-1.08,0.946,0.592,-0.533 (inactive)
O=C1C[C@]2(c3ccc([N+](=O)[O-])cc3)C(=O)N(CCN3CCOCC3)c3cc(CO)ccc3[C@H]2N1C1CCCCC1,-0.106,-1.24,-0.617,0.975,-0.414,0.189,0.631,-0.599,0.409,-0.648 (inactive)
CCOC(=O)C[C@H]1[C@H](OC(=O)Cc2ccc3c(c2)OCO3)[C@@H](NC(=O)c2ccc3ccccc3c2)c2cc(OCCCO)ccc2N1C(=O)c1ccccc1,0.638,0.878,0.675,0.823,0.375,0.111,1.84,0.593,0.271,-1.05 (inactive)
CN(C)C(=O)[C@@]1(Cc2ccccc2)N=C(c2ccc(OCCCO)cc2)O[C@H]1c1ccccc1N=[N+]=[N-],2.01,1.25,0.978,1.01,1.34,0.249,-0.631,0.623,0.382,-6.45 (inactive)
[N-]=[N+]=NCc1ccccc1C[C@]1(C(=O)NCC(O)CO)N=C(c2ccc(OCCCO)cc2)O[C@H]1c1ccccc1 (stereo not given in full),0.375,-0.116,-0.294,-0.231,0.263,-0.476,-0.077,-1.5,0.228,-0.263 (inactive)
CCOC(=O)C[C@H]1[C@H](OC(=O)c2cc3ccccc3oc2=O)[C@@H](NC(=O)C2CCCCC2)c2cc(OCCCO)ccc2N1C(=O)c1ccccc1,0.127,0.942,0.711,0.799,0.786,1.48,-0.353,0.558,0.667,-0.196 (inactive)
